Screening data (PubChem BioAssay)
Tat export inh – E. coli Tat export inhibitors, primary screen, MC4100, TorA-mCherry reporter, fluorescence, single point; AID 488895, 2010; inhibition, % at 10 µM; actives 0.036% (n = 340,000);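 active means mean replicate inhibition at least 50% and at least half of replicates individually reaching 50%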;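 further: exported cargo escapes ClpAP degradation while cytoplasmic cargo is degraded and loses fluorescence; 0% = median of neutral control wells and 100% = median of NaSCN control wells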
E coli growth-1 – E. coli growth inhibition, primary screen, OD600. OD600 absorbance (no concentration beside the values). AID 1053175, 2014. actives 0.21% (n = 330,000). Escherichia coli growth, 23 h; active compounds read low;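 active means OD600 absorbance below the run mean of sample wells minus 3.6 SD, in any replicate, cut at about 0.56 in these data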
phage Ecoli inh – growth loss of phage-infected E. coli, primary screen, RecBCD inhibitor project, absorbance, with phage, HTS; inhibition, % at 11.9 µM; actives 0.26% (n = 360,000); AID 651602, 2012; in the data active means inhibition above about 11%
E coli growth-2 – E. coli V3065 growth inhibition, primary screen, counter-screen for AddAB inhibitor project, absorbance, OD600; 18 h; inhibition, % at 11.9 µM; actives 0.27% (n = 330,000); AID 449728, 2010;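 active means inhibition above the campaign's mean inhibition across all tested compounds plus 3 SD, cut at about 9.9% in these data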;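 further: uninfected addAB+ strain grown without phage in ampicillin broth; 0% = DMSO wells and 100% = ciprofloxacin 0.95 µg/ml wells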
AddAB inh – growth inhibition of E. coli expressing H. pylori AddAB, primary screen, AddAB inhibitor project, absorbance | inhibition, % at 11.9 µM | actives 0.29% (n = 330,000) | AID 435030, 2010; in the data active means inhibition above about 12%;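 further: 0% = vehicle wells of infected cells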
AddAB conf – growth loss of phage-infected E. coli expressing H. pylori AddAB, confirmation, AddAB inhibitor project, absorbance, E. coli V3065, T4 phage, triplicate; shares compounds with AddAB inh; actives 64% (n = 880); OD; T4 phage with gene 2 nonsense mutations; inhibition, % at 11.9 µM;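 active means mean inhibition above a set limit taken from the earlier primary screen, cut at about 13% in these data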;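 further: higher means less bacterial growth since AddAB block lets phage replicate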
RecBCD counter – growth loss of RecBCD+ E. coli with mutant T4 phage, counter-screen for AddAB inhibitor project, absorbance, V66 E. coli. shares compounds with AddAB inh. OD growth. inhibition, % at 11.9 µM. actives 73% (n = 880);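 active means mean inhibition above the mean of solvent-only control wells plus 3 SD, cut at about 4% in these data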;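 further: optical density read after an 18 h incubation at 37 °C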
Bact viability – bacterial viability inhibition counter-screen, confirmation, counter-screen for AddAB inhibitor project, absorbance | inhibition, % at 11.9 µM | shares compounds with AddAB inh | actives 35% (n = 880) | absorbance (AddAB counterscreen); in the data active means inhibition above about 25%
* hit, by the source's call; x = no result given. Sampled rows, rich in hits. Any-hit rate of the full collection: about 0.51%.

SMILES | Tat export inh | E coli growth-1 | phage Ecoli inh | E coli growth-2 | AddAB inh | others
C1=C(CCNCc2ccccc2)CCCC1 | -4.5 | 0.448* | 5.8 | -0.9 | 2.6
COC(=O)C1=C(c2cccc(OC)c2OC)CC2CCC1N2C(=O)N1CCCCC1 (stereo not given) | x | 0.691 | x | x | x
COC(=O)C1C(O)C(C)C(O)C(C)C=CC=C(C)C(=O)Nc2c(C)c(OC(C)=O)c3c(c2O)C(=O)C(C)=C2OCOC(=C23)C(C)=CC(C)(O)C(O)C(C)C1O (stereo not given) | x | 0.122* | x | x | x
CC1CCC2C(C)C(=O)OC3OC4(C)CCC1C32OO4 (stereo not given) | -1.7 | 0.431* | 2.6 | 1.4 | 0.8
COC(=O)C1=C(c2ccc(-c3ccccc3)c(F)c2)CC2CCC1N2C(=O)NCc1ccc(F)cc1 (stereo not given) | x | 0.724 | x | x | x
COC(=O)C1=C(c2ccc(F)cc2F)CC2CCC1N2C(=O)N1CCOCC1 (stereo not given) | x | 0.714 | x | x | x
CCCN(CCC)C1Cc2cc(OC)c(OC)cc2C1 | -8.6 | 0.683 | 4.5 | 99.5* | 98.5* | AddAB conf=-5.3;RecBCD counter=1.0;Bact viability=-1.7
COC(=O)C1=C(c2ccc(-c3ccccc3)c(F)c2)CC2CCC1N2C(=O)NCCO (stereo not given) | x | 0.669 | x | x | x
Cc1ccc(C[n+]2c(-c3ccc(C)cc3)cc(-c3ccc(C)cc3)cc2-c2ccc(C)cc2)cc1 | -3.0 | 0.413* | x | 25.0* | 15.9* | AddAB conf=54.5*;RecBCD counter=11.8*;Bact viability=13.4
O=c1[nH]c(=S)n(C2CC2)c(O)c1C=NCc1cccnc1 | x | 0.655 | x | -0.5 | -0.3
COC(=O)C1=C(c2cccc(C#N)c2)CC2CCC1N2C(=O)NCc1ccc(F)cc1 (stereo not given) | x | 0.723 | x | x | x
Clc1ccc(C(c2ccc(Cl)cc2)n2cc[n+](CC(OCc3ccc(Cl)cc3Cl)c3ccc(Cl)cc3Cl)c2)cc1 (stereo not given) | 14.8 | 0.094* | 6.9 | 4.6 | 0.0
CNc1cc(Cl)c2nonc2c1[N+](=O)[O-] | -36.6 | 0.463* | 8.1 | x | x
c1ccc(-c2nc(N3CCOCC3)s[n+]2-c2ccccc2)cc1 | -1.7 | 0.524* | 1.6 | 2.8 | 4.3
CC1=CC(=O)OC2CC3OC4CC(C)C5OC6CC7O[C@]8(C)CC=CC9OC%10CC%11OC(CC(C)C%12OCCO%12)CC(O)[C@]%11(C)OC%10CC9OC8C[C@]7(C)O[C@]6(C)CCC5OC4C[C@]3(C)OC12 (stereo not given in full) | x | 0.711 | x | x | x
CN(C)C1C(=O)C(C(N)=O)=C(O)[C@@]2(O)C(=O)C3=C(O)c4c(O)cccc4[C@@](C)(O)C3C(O)C12 (stereo not given in full) | x | 0.0695* | x | x | x
Fc1ccc(CNCCc2ccccc2)cc1 | -1.6 | 0.684 | 4.6 | 0.7 | 1.6
COc1cc2cc(C(=O)N3CC(COS(C)(=O)=O)c4ccc(O)cc43)[nH]c2c(OC)c1OC (stereo not given) | 57.7* | x | x | x | x
CN1/C(=C\C=C\C2=[N+](C)c3ccc4ccccc4c3C2(C)C)C(C)(C)c2ccccc21 | x | x | x | 51.4* | 30.1* | AddAB conf=77.2*;RecBCD counter=66.3*;Bact viability=78.0*
O=c1[nH]c(=S)n(C2CC2)c(O)c1C=NCc1ccc(F)cc1 | -1.1 | 0.527 | 1.9 | 15.4* | 26.8* | AddAB conf=61.6*;RecBCD counter=0.4;Bact viability=25.9*
COC(=O)C1=C(c2ccc(OC)c(OC)c2)CC2CCC1N2C(=O)NCCO (stereo not given) | x | 0.625 | x | x | x
COC(=O)C1=C(c2cccc(OC)c2OC)CC2CCC1N2C (stereo not given) | x | 0.687 | x | x | x
CN(C)C1C(=O)C(C(N)=O)=C(O)[C@@]2(O)C(=O)C3=C(O)c4c(O)cccc4[C@@](C)(O)C3CC12 (stereo not given in full) | x | 0.065* | x | x | x
CCOC(=O)[C@]12Cc3cc(OC)c(OC)cc3C1N(Cc1ccccc1)C(=O)c1ccccc12 (stereo not given in full) | x | 0.652 | x | x | x
